Bioassay records deposited in PubChem BioAssay by The Scripps Research Institute Molecular Screening Center.
GPR151 ag: activators of human GPR151; Q8TDV0; PathHunter beta-arrestin GPR151 cells, luminescence; activation, % at 11.2 µM; 1% of 650,000 active; in the data active = activation above about 4.9%
MITF inh: inhibitors of human MITF. O75030. AlphaScreen MITF homodimerization, bead proximity signal. inhibition, % at 2.6 µM. 0.91% of 650,000 active. AID 1259374; in the data active = inhibition above about 50%
TEAD-YAP inh: TEAD-YAP interaction inhibition. HEK-TIYL cells, TEAD-Gal4/YAP UAS-luciferase luminescence. inhibition, % at 9.12 µM. 1.4% of 640,000 active; in the data active = inhibition above about 32%
FBW7 activator: human FBW7 E3 ligase activation, primary screen; AlphaScreen FBW7–phospho-cyclin E peptide binding, activator screen; normalized activity (activation), % at 26.1 µM; 0.13% of 650,000 active; AID 1259310; in the data active = normalized activity above about 1.9%;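 also: purified mutant Fbw7 with reduced substrate affinity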
GPR151 conf act: confirmation of human GPR151 activators; shares compounds with GPR151 ag; activation, % at 11.2 µM; 6,700 tested, under 10 active; GPR151 PathHunter beta-arrestin cells, luminescence, 90 min; % of EA-reagent control over plate median;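 active = mean percent activation across replicates above the confirmation screen cutoff of 4.91%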
GPR119 ag: activates human GPR119 in a GPR151 counter-screen; shares compounds with GPR151 ag; GPR119 PathHunter beta-arrestin cells, luminescence, 90 min; 0 = compound-well median, 100 = enzyme-acceptor control; activation, % at 11.2 µM; 0.3% of 6,700 active; AID 1508611;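 active = mean percent activation in the counterscreen above 29.09%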;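 also: counterscreen on off-target GPR119 to flag nonselective hits from the GPR151 activator screen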
Target sequence (Q8TDV5 whole entry, looked up): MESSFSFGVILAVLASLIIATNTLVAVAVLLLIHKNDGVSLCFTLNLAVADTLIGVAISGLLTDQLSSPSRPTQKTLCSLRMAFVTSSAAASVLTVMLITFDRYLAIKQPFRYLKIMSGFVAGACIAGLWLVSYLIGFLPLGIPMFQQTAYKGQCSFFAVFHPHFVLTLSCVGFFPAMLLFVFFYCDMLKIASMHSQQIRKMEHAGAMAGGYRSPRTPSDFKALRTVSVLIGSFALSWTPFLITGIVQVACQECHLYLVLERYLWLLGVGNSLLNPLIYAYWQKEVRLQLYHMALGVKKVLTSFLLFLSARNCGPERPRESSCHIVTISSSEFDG
A number is an active result. A selection: hits, their analogues and other compounds. The true share with any hit is near 3.4%.

Results for Cn1c(=O)n(CC(=O)NCc2ccc(F)cc2)c2cccnc21 ?
GPR151 ag: 10.1; MITF inh: inactive; TEAD-YAP inh: inactive; FBW7 activator: inactive; GPR151 conf act: inactive; GPR119 ag: inactive

How did O=C(OCc1nc2ccccc2s1)C1CCN(C2=NS(=O)(=O)c3ccccc32)CC1 do in these assays?
GPR151 ag: 5.6; MITF inh: inactive; TEAD-YAP inh: inactive; FBW7 activator: inactive; GPR151 conf act: inactive; GPR119 ag: inactive

Results for CCOc1ccccc1C1CC(c2ccc(OC)c(OC)c2)=NN1S(C)(=O)=O (configuration not stated) ?
GPR151 ag: inactive; MITF inh: inactive; TEAD-YAP inh: inactive; FBW7 activator: inactive

Results for Cc1ccc(-n2c(SCC#N)nc3sc4c(c3c2=O)CCCC4)cc1 ?
GPR151 ag: inactive; MITF inh: inactive; TEAD-YAP inh: inactive; FBW7 activator: inactive

Results for O=C(N/N=C/c1ccc(O)c(Br)c1)c1cc([N+](=O)[O-])cc([N+](=O)[O-])c1 ?
GPR151 ag: inactive; MITF inh: inactive; TEAD-YAP inh: inactive; FBW7 activator: inactive

What do the screens show for `C=CCNC(=O)CN1CCN(C(c2ccccc2)c2ccccc2)CC1`?
GPR151 ag: 6.2; MITF inh: inactive; TEAD-YAP inh: inactive; FBW7 activator: inactive; GPR151 conf act: inactive; GPR119 ag: inactive

How did CC1=NN(c2cccc(C(=O)O)c2)C(=O)/C1=C/c1ccc(C)o1 do in these assays?
GPR151 ag: inactive; MITF inh: inactive; TEAD-YAP inh: inactive; FBW7 activator: inactive

What do the screens show for `COc1ccc(CNC(=O)COc2ncnc3c(Cl)cc(Cl)cc23)cc1`?
GPR151 ag: 6.9; MITF inh: inactive; TEAD-YAP inh: inactive; FBW7 activator: inactive; GPR151 conf act: inactive; GPR119 ag: inactive

What do the screens show for `O=C(Nc1ccccc1)c1ccc(F)c(S(=O)(=O)N2CCOCC2)c1`?
GPR151 ag: inactive; MITF inh: inactive; TEAD-YAP inh: inactive; FBW7 activator: inactive

What do the screens show for `CCC(=O)Oc1ccc(C(=O)Nc2ccccc2NC(C)=O)cc1`?
GPR151 ag: inactive; MITF inh: inactive; TEAD-YAP inh: inactive; FBW7 activator: inactive

What do the screens show for `C#CCSc1nsc(NC(=O)Nc2cccc(F)c2)n1`?
GPR151 ag: 7.1; MITF inh: inactive; TEAD-YAP inh: 36; FBW7 activator: inactive; GPR151 conf act: inactive; GPR119 ag: inactive

How did Cc1ccc(N(C(C)C(=O)NC2CCCCC2)S(C)(=O)=O)cc1C (configuration not stated) do in these assays?
GPR151 ag: 6.6; MITF inh: inactive; TEAD-YAP inh: inactive; FBW7 activator: inactive; GPR151 conf act: inactive; GPR119 ag: inactive

What do the screens show for `CCOC(=O)c1c(-c2ccccc2)oc2ccc(NS(=O)(=O)c3ccccc3)cc12`?
GPR151 ag: inactive; MITF inh: inactive; TEAD-YAP inh: inactive; FBW7 activator: inactive

How did COc1cc(/C=N\NC(=O)c2ccc([N+](=O)[O-])cc2)ccc1OC(=O)c1ccco1 do in these assays?
GPR151 ag: 11; MITF inh: inactive; TEAD-YAP inh: inactive; FBW7 activator: inactive; GPR151 conf act: inactive; GPR119 ag: inactive

What do the screens show for `COc1cc(/C=C2\N=C(c3cc(OC)c(OC)c(OC)c3)OC2=O)cc(Br)c1OC(C)=O`?
GPR151 ag: 5.5; MITF inh: inactive; TEAD-YAP inh: inactive; FBW7 activator: inactive; GPR151 conf act: inactive; GPR119 ag: inactive

How did CCOc1ccccc1CN1CCN(C2CCN(c3ccccc3F)CC2)CC1CCO (configuration not stated) do in these assays?
GPR151 ag: 11; MITF inh: inactive; TEAD-YAP inh: inactive; FBW7 activator: inactive; GPR151 conf act: inactive; GPR119 ag: inactive

Results for Nc1nc(SCc2cn3cc(Br)ccc3n2)n[nH]1 ?
GPR151 ag: 7.6; MITF inh: inactive; TEAD-YAP inh: inactive; FBW7 activator: inactive; GPR151 conf act: inactive; GPR119 ag: inactive

How did COc1cccc(CNC(=O)c2cc3ccc(-c4ccncc4)cc3n2C)c1 do in these assays?
GPR151 ag: 7.8; MITF inh: inactive; TEAD-YAP inh: inactive; FBW7 activator: inactive; GPR151 conf act: inactive; GPR119 ag: inactive

How did CCOC(=O)c1sc(-c2ccccc2)cc1NC(=S)NC(=O)CN1C(=O)CCC1=O do in these assays?
GPR151 ag: 7.7; MITF inh: inactive; TEAD-YAP inh: inactive; FBW7 activator: inactive; GPR151 conf act: inactive; GPR119 ag: inactive

What do the screens show for `CC12CCC(C(=O)Nc3ccc(F)c(F)c3)(CC1=O)C2(C)C` (configuration not stated)?
GPR151 ag: 8.8; MITF inh: inactive; TEAD-YAP inh: inactive; FBW7 activator: inactive; GPR151 conf act: inactive; GPR119 ag: inactive
